In all, about 18,000 sequences were measured (“log2 normalized intensity”: median about 0.36, highest 2% from about 7.3 on). Only a selection was taken, and the highest values are over-represented in it overall.

The assay has as its target T1, HNF4alpha8 (COS-7 nuclear extract) (Homo sapiens, UniProt P41235-5 1-452).
T1 sequence: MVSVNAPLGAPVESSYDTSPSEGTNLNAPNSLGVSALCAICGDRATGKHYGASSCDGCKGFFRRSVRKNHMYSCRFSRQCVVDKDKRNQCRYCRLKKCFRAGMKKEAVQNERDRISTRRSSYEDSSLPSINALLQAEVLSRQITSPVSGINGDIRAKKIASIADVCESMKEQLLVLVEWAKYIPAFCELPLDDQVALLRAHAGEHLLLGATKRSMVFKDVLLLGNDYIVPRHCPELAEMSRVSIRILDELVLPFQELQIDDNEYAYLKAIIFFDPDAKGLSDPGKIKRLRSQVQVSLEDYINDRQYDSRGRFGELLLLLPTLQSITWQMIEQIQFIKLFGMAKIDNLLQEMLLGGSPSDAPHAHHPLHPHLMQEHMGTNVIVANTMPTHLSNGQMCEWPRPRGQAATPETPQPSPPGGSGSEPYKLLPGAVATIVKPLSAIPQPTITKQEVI
Kind of assay: protein-binding microarray; COS-7 nuclear extract on double-stranded Agilent 4x180k PBM; binding buffer, salt, pH and temperature not given in the material; high values mean tight binding. Conditions: chain copies: 2; label: 3' end of strand 1 on the slide; dsDNA, one strand shown. The method in brief:
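A human HNF4α isoform was expressed in COS-7 cells by transient CaPO4 transfection, and nuclear extracts were prepared. These were applied to a custom Agilent SurePrint G3 4x180k array carrying ~44,000 test sequences in quadruplicate as double-stranded ~60-nt oligonucleotides, and an Agilent G2565CA scanner imaged bound HNF4α at 2-µm resolution. The background-corrected, normalized gProcessedSignal from Agilent software was used as the binding signal.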
For the sequence “GTCAAATCACTGAAGCGACCCCTCGAGGCAGCCTAGGGAGATTAGAGTATCGGTCGA”, the binding signal came out at 1.82 log2 normalized intensity.

“ATGTCTCCAGAAACCAACCTTTGATCATTCGCCTAGGGAGATTAGAGTATCGGTCGA”: the binding signal amounted to 5.75 log2 normalized intensity. With “TGTTTGAGTTCCAAAGTCCATGTTCATAACGCCTAGGGAGATTAGAGTATCGGTCGA” the figure was 5.66 log2 normalized intensity; with “GTGCTATCTCAGCTCACTGTAACCTTTGCCGCCTAGGGAGATTAGAGTATCGGTCGA”, 4.68 log2 normalized intensity. With “GAGAGTTTTCCTTGGCTGTGCTGCCCTTTGGCCTAGGGAGATTAGAGTATCGGTCGA”, the binding signal came out at 4.01 log2 normalized intensity. Take “GAGATGAGGCTCAGACCTGACCTTTGGATTGCCTAGGGAGATTAGAGTATCGGTCGA”: the binding signal stood at 8.85 log2 normalized intensity. With “CCTATGGTCTGTTCACTTGCCAAGCCTAGTGCCTAGGGAGATTAGAGTATCGGTCGA”, the binding signal came to -0.838 log2 normalized intensity. For the sequence “GGGTCAGAACCTGCCCATGACCTTTGGACTGCCTAGGGAGATTAGAGTATCGGTCGA”, the binding signal is 10.8 log2 normalized intensity. As for “GCTAGACTTGGACCAGCTTTTGGAAGGACTGCCTAGGGAGATTAGAGTATCGGTCGA”, the figure is 0.0118 log2 normalized intensity. As for “GCCTCTTTATCTCCTCCCCTTGAGACTTTAGCCTAGGGAGATTAGAGTATCGGTCGA”, the figure is 2.97 log2 normalized intensity; as for “TTCCACTGACTTGCAACCTTTGCCCTGTTGGCCTAGGGAGATTAGAGTATCGGTCGA”, 7.2 log2 normalized intensity. Regarding “AGGGATTCCTGAAGATCGCAGACTTTGGACGCCTAGGGAGATTAGAGTATCGGTCGA”, the binding signal amounted to 6.44 log2 normalized intensity. On to “GTTGGACTTTGGACCTTTGTGTGTGTGTGTGCCTAGGGAGATTAGAGTATCGGTCGA”, for which the binding signal was 8.31 log2 normalized intensity. In the case of “AATCAAACTGAACTTTGAAACAAGCCCATCGCCTAGGGAGATTAGAGTATCGGTCGA”, the binding signal came to 3.87 log2 normalized intensity.

Regarding “GGTGAACTTTGAGACTATCCTTGGACCGCAGCCTAGGGAGATTAGAGTATCGGTCGA”, the binding signal was 3.32 log2 normalized intensity. Turning to “GATAACATCTGGACTTTACACAGACCTTTAGCCTAGGGAGATTAGAGTATCGGTCGA”, the binding signal was 4.07 log2 normalized intensity. As to “ATTCCCCGACTCCTGGGTGTGAGATAAGGCGCCTAGGGAGATTAGAGTATCGGTCGA”, the binding signal is 0.0557 log2 normalized intensity.

For “GAACTCTGACCTTTGCCCCCAGCCTCTCACGCCTAGGGAGATTAGAGTATCGGTCGA”, the binding signal worked out at 9.22 log2 normalized intensity.

As for “ATATCCTGACTGCTGACCTTTAAGCCTATAGCCTAGGGAGATTAGAGTATCGGTCGA”, the binding signal turned out to be 4.7 log2 normalized intensity. Regarding “AACACCAGCAACCGCCTACCTTTGGACTTCGCCTAGGGAGATTAGAGTATCGGTCGA”, the binding signal turned out to be 6.25 log2 normalized intensity. Take “GAGAGGCTTATGCATGGGAGATCTTCAGTAGCCTAGGGAGATTAGAGTATCGGTCGA”: the binding signal stood at -0.357 log2 normalized intensity. Regarding “TCTACACTGCTTACCCTGCAGTGTGACCTTGCCTAGGGAGATTAGAGTATCGGTCGA”, the binding signal was found to be 4.68 log2 normalized intensity. Regarding “TCATTGCCTCTGGGCTTTGATGGACATTGCGCCTAGGGAGATTAGAGTATCGGTCGA”, the binding signal was determined as 3.92 log2 normalized intensity. Turning to “AAGGTCAGCAAGCCTGGAGTTCTGATGTTCGCCTAGGGAGATTAGAGTATCGGTCGA”, the binding signal was 0.91 log2 normalized intensity.

Take “GAGACCCATTTTGGACTTTGACCTCCAAAAGCCTAGGGAGATTAGAGTATCGGTCGA”: the binding signal worked out at 11.3 log2 normalized intensity.

For the sequence “GGGCGAGAGAGTTCTATGGGATGACCTTTGGCCTAGGGAGATTAGAGTATCGGTCGA”, the binding signal was 6.82 log2 normalized intensity. As for “TGCCCTATGTCCTCCAGCTCTTGGGGAACAGCCTAGGGAGATTAGAGTATCGGTCGA”, the binding signal amounted to 0.218 log2 normalized intensity. With “CAAAAATGATACCCCAGAGTACAGCACTTTGCCTAGGGAGATTAGAGTATCGGTCGA” the figure was 1.2 log2 normalized intensity; with “TTCATTGCACTTTGCCCTCTCTTCAGCACCGCCTAGGGAGATTAGAGTATCGGTCGA”, 6.34 log2 normalized intensity. Consider “TCTGACCAGGCTGATTTAGCTATTTGACCTGCCTAGGGAGATTAGAGTATCGGTCGA”, for which the binding signal was determined as 4.7 log2 normalized intensity. For “ACATGACCTTTGTCCGTTCCTGCCTGGAGCGCCTAGGGAGATTAGAGTATCGGTCGA”, the binding signal was 5.37 log2 normalized intensity. “CGCATCTGAAGATAAGAGAAGTTGCTCTTTGCCTAGGGAGATTAGAGTATCGGTCGA”: the binding signal turned out to be 2.63 log2 normalized intensity. With “CAGCCTTTGGACTTTGAACTGCAACATCAGGCCTAGGGAGATTAGAGTATCGGTCGA”, the binding signal amounted to 8.89 log2 normalized intensity.

Take “CTGGGGCCACCCTCCTCTCTGGGTCAAAGGGCCTAGGGAGATTAGAGTATCGGTCGA”: the binding signal was determined as 5.36 log2 normalized intensity. For the sequence “GTGGGTGCCAAACAAAAAGGGCAAAGGTCAGCCTAGGGAGATTAGAGTATCGGTCGA”, the binding signal was determined as 8.84 log2 normalized intensity. On to “TTCGGGGCACTGCTCCCTGCCCCTACCCCCGCCTAGGGAGATTAGAGTATCGGTCGA”, for which the binding signal was 5.02 log2 normalized intensity. Turning to “TTTTGAATGACAGTGTCAGGACCTTGCTCCGCCTAGGGAGATTAGAGTATCGGTCGA”, the binding signal is 2.73 log2 normalized intensity. Consider “CAGGTATTTGCTCTGTGATAGCCTTTTACCGCCTAGGGAGATTAGAGTATCGGTCGA”, for which the binding signal turned out to be 1.5 log2 normalized intensity. With “CCATATCACATTTTAAGGTCTGGCATTCTTGCCTAGGGAGATTAGAGTATCGGTCGA” the figure was 1.1 log2 normalized intensity; with “TGTTAGCAGAAACCATCTGGCTTGGCCCCCGCCTAGGGAGATTAGAGTATCGGTCGA”, 4.14 log2 normalized intensity. With “GGACAAAGTTCCCCGGGCAGCTGTGTTTGCGCCTAGGGAGATTAGAGTATCGGTCGA” the figure was 0.702 log2 normalized intensity; with “CAGAGACAATGTGAGCAGGTGTGTGGCATCGCCTAGGGAGATTAGAGTATCGGTCGA”, 0.13 log2 normalized intensity; with “TATCAGCTCTCCGTGGACTTTGCCCCCTACGCCTAGGGAGATTAGAGTATCGGTCGA”, 11.3 log2 normalized intensity.

Regarding “CCTCAATGCTATCTCCCAGTTCTTTTGACCGCCTAGGGAGATTAGAGTATCGGTCGA”, the binding signal is 2.7 log2 normalized intensity.

These data come from paper PMC10726135, “HNF4α isoforms regulate the circadian balance between carbohydrate and lipid metabolism in the liver”.
